Measurements published in PubChem BioAssay.
Activity calls are given as the source filed them.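 Rule for the calls, unless noted: active = visual image review flags a hit and inhibition of aggregation exceeds 20%; inconclusive = visual hit but inhibition at or below 20%; inactive = no hit on visual image review.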

What was measured:
[1] = inhibitors of TNFa-induced NFkB p65 translocation, primary screen, imaging, HUVEC, MLSMR starter and 10KST1 sets (AID 438;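 active = inhibition above 20% together with a positive visual image hit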;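 note: compound added about 3h40 before a 20 min TNFalpha stimulation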;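 for inhibition: signal is the nuclear over cytoplasmic p65 intensity ratio per well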); details: HUVEC TNFa-induced p65 nuclear translocation; cell count: measured here: nuclei count (cytotoxicity indicator), at 2.08 µM; inhibition: at 2 µM, stronger effect = higher value, 0% TNFa-plus-vehicle, 100% no-TNFa wells
[2] = inhibitors of mutant huntingtin aggregation, primary screen, imaging, exon1htt(103Q)mCFP cells, high-content imaging (AID 483); details: exon1htt(103Q)mCFP cell line, aggregate imaging, at 2 µM; inhibition of aggregation: stronger effect = higher value; nuclei count: measured here: cell count, toxicity;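 note: compound exposure lasted 3 days before fixation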;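 for nuclei count: percent of the per-plate median nuclei count of sample wells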
[3] = inhibitors of E-selectin induction by TNFa, primary screen, imaging, HUVEC, immunofluorescence, MLSMR starter and 10KST1 sets (AID 487;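 active = visually confirmed hit in the image check and inhibition above 20%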;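 for inhibition: signal is fraction of cell area covered by stained E-selectin grains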;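 for nuclei count: 100% = median nuclei count of all wells on the same plate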); details: HUVEC TNFalpha-induced E-selectin immunofluorescence imaging, at 2 µM; inhibition: stronger effect = higher value; nuclei count: measured here: cell number, toxicity
[4] = target: Voltage-gated potassium channel subunit beta-2 (Rattus norvegicus) (UniProt P62483); experiment: KvBeta enzyme negative modulators, primary screen, biochemical, NADPH fluorescence (AID 622;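 active = fluorescence slope higher than the sample average by over 3 SD, cut at about -0.22 in these data, passing the limit was not always enough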;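 note: slope of raw intensity against log time taken from 70 to 1610 s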); details: recombinant KvBeta, 4-cyanobenzaldehyde reduction, at 10 µM, stronger effect = higher value
[5] = target: Voltage-gated potassium channel subunit beta-2 (Rattus norvegicus) (UniProt P62483); experiment: KvBeta positive modulators, primary screen, biochemical, NADPH fluorescence (AID 623;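 active = NADPH fluorescence slope more negative than the mean of all samples by about 3 SD, 99.7% confidence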;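 note: fluorescence intensity change per second fitted from 20 to 320 s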); details: Recombinant KvBeta, NADPH fluorescence decrease slope, 10 min; at 10 µM; stronger effect = lower value
[6] = target: Alpha-2C adrenergic receptor (Homo sapiens) (UniProt P18825); experiment: modulators of alpha2C/GIRK thallium flux, primary screen, cell-based, HEK293 alpha2C/GIRK1/2 (AID 624;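 active = fluorescence slope after compound addition differing from the mean of all screened samples at 99.7% confidence, in either direction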;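 note: slope of fluorescence ratio to pre-addition baseline per second over 15 to 24 s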); details: thallium flux BTC fluorescence, at 10 µM, actives lie on both sides
[7] = inhibitors of Sendai virus-induced IRF3 signaling, primary screen, TLR/RLR signaling modifier project, cell-based, Sendai virus stimulus, luciferase, 10K MLSCN set (AID 602276;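 active = inhibition at or above 50% at 10 µM; inactive = inhibition below 50%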;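 note: firefly luciferase from ISG56 promoter only with Renilla not read in this screen; 0% = Sendai virus plus DMSO and 100% = medium plus DMSO without virus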); details: HEK293 RL24 IRF3 luciferase reporter, at 10 µM, stronger effect = higher value
[8] = inhibitors of poly I:C-induced TLR3 signaling, primary screen, cell-based, poly I:C stimulus, luciferase, 10K MLSCN set (AID 602277;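 active = inhibition of the reporter signal at or above 50%; inactive = inhibition below 50%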); details: HEK293-TLR3 RL24 IRF3 luciferase reporter, at 10 µM, stronger effect = higher value

Sequence of Alpha-2C adrenergic receptor (Homo sapiens) (P18825 whole entry, looked up): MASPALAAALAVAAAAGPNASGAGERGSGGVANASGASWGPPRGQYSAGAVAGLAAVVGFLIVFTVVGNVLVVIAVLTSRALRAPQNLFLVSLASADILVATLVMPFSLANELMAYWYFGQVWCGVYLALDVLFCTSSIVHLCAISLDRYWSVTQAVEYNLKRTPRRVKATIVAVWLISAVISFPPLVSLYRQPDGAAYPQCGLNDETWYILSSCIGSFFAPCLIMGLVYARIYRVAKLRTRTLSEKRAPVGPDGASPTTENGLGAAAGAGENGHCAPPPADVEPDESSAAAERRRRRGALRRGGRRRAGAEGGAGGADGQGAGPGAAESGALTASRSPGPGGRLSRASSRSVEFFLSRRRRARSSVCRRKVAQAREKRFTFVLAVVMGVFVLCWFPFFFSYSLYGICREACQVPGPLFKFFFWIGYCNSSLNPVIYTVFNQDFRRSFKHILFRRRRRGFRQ
Sequence of Voltage-gated potassium channel subunit beta-2 (Rattus norvegicus) (P62483 whole entry, looked up): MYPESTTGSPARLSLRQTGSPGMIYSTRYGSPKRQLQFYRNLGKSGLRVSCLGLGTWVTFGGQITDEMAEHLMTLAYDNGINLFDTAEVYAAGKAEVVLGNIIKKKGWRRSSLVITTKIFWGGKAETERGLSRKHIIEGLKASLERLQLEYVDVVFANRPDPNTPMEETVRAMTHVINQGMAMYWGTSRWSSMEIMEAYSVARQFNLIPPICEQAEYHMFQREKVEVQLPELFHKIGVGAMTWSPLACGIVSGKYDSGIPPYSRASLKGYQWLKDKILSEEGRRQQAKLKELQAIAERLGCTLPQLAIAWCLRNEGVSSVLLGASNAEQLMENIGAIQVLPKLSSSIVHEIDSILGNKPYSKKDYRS

Row | SMILES | cell count [1] | inhibition [1] | inhibition of aggregation [2] | nuclei count [2] [%] | inhibition [3] | nuclei count [3] [%] | fluorescence slope [4] | NADPH fluorescence slope [5] | slope [6] | inhibition [7] | inhibition [8]
1 | O=C1NC(Cc2c[nH]c3ccccc23)C(=O)N1CCOc1ccccc1 (centres undefined) | 674 | 4.9% (inactive) | 3.1% (inactive) | 120 | -14.9% (inactive) | 138 | -0.429 (inactive) | -4.2e-05 (inactive) | 0.00422 (inactive) | 13.6% (inactive) | 19.7% (inactive)
2 | CC(=O)c1n[nH]nc1NC(=O)c1ccccc1 | 574 | -25.8% (inactive) | -6.9% (inactive) | 100 | -46.6% (inactive) | 119 | -0.525 (inactive) | -2.5e-05 (inactive) | 0.00678 (inactive) | 4.32% (inactive) | -46% (inactive)
3 | COc1ccc(C(NC(=O)C(C)(C)C)NC(=O)C(C)(C)C)cc1 | 364 | 3% (inactive) | 0.4% (inactive) | 106 | -52.8% (inactive) | 102 | -0.618 (inactive) | -1e-05 (inactive) | 0.00914 (inactive) | 4.79% (inactive) | 9.47% (inactive)
4 | CCn1c(=O)c(C(=O)NCc2ccc(OC)cc2)c(O)c2ccccc21 | 685 | 12.5% (inactive) | 0.6% (inactive) | 101 | 33.9% (inactive) | 101 | -0.353 (inactive) | -2.5e-05 (inactive) | 0.00899 (inactive) | 14.7% (inactive) | 16.2% (inactive)
5 | CCC(C)(C(=O)NC1CCCC1)N(Cc1cccs1)C(C)=O (centres undefined) | 472 | 6.2% (inactive) | -9.4% (inactive) | 115 | -15% (inactive) | 93.8 | -0.491 (inactive) | -1.6e-05 (inactive) | 0.00646 (inactive) | 14.8% (inactive) | 24.4% (inactive)
6 | CCCN(CCC)C(=O)c1c(C)[nH]c(C(=O)OCC)c1C | 740 | 0.6% (inactive) | 2% (inactive) | 109 | -78.7% (inactive) | 106 | -0.605 (inactive) | -2.3e-05 (inactive) | 0.00726 (inactive) | -15.1% (inactive) | -1.04% (inactive)
7 | CCOC(=O)COc1ccc(C2NC(C(=O)O)CS2)cc1 (centres undefined) | 367 | -9.6% (inactive) | 9.8% (inactive) | 55.1 | -4.8% (inactive) | 97.6 | -0.381 (inactive) | -1.3e-05 (inactive) | 0.00376 (inactive) | 12.5% (inactive) | 13% (inactive)
8 | COc1cc(C2NC(=O)NC(C)=C2C(=O)OCC2CCCO2)ccc1O (centres undefined) | 401 | 1.8% (inactive) | -5.3% (inactive) | 112 | -105% (inactive) | 114 | -0.489 (inactive) | -3.4e-05 (inactive) | 0.00604 (inactive) | 1.44% (inactive) | 24.7% (inactive)
9 | CCOC(=O)N1CCN(C(=O)COc2ccc(Br)cc2Cl)CC1 | 317 | 2% (inactive) | -6.6% (inactive) | 98.4 | -27.2% (inactive) | 118 | -0.445 (inactive) | -5.1e-05 (inactive) | 0.00378 (inactive) | 6.45% (inactive) | 30.7% (inactive)
10 | Cc1cnc(SCCc2ccncc2)nc1C | 650 | -17% (inactive) | -22.1% (inactive) | 116 | -103% (inactive) | 101 | -0.278 (inactive) | -1.1e-05 (inactive) | 0.00606 (inactive) | 6.48% (inactive) | -3.71% (inactive)
11 | CC1CCC(C(=O)NC(C(=O)NCCN2CCC(C)CC2)C(C)C)CC1 (centres undefined) | 256 | -3.9% (inactive) | -5.5% (inactive) | 71.9 | -24.9% (inactive) | 101 | -0.495 (inactive) | 8.5e-05 (inactive) | 0.00683 (inactive) | 19.4% (inactive) | 25.4% (inactive)
12 | O=C(Nc1nc2c(s1)CCCC2)C1COc2ccccc2O1 (centres undefined) | 695 | -13.1% (inactive) | 30.9% (inactive) | 110 | -26.2% (inactive) | 114 | -0.517 (inactive) | -1.6e-05 (inactive) | 0.00646 (inactive) | 31% (inactive) | -19.8% (inactive)
13 | CC(C)n1c(CN2CCN(C)CC2)nc2c1c(=O)n(C)c(=O)n2C | 600 | -5.3% (inactive) | 0.5% (inactive) | 103 | -24.8% (inactive) | 118 | -0.488 (inactive) | -4.5e-05 (inactive) | 0.00573 (inactive) | 22.2% (inactive) | 22.9% (inactive)
14 | COc1ccccc1OCC(=O)NCC1CCCCC1 | 394 | -28.2% (inactive) | 5.6% (inactive) | 108 | 28.4% (inactive) | 102 | -0.413 (inactive) | -2.9e-05 (inactive) | 0.00305 (inactive) | -1.17% (inactive) | -7.1% (inactive)
15 | Cn1c(=O)c(=O)n(C)c2cc(S(=O)(=O)Nc3ccc4c(c3)OCCO4)ccc21 | 354 | -1.2% (inactive) | -18.4% (inactive) | 106 | -21.4% (inactive) | 108 | -0.421 (inactive) | -5.4e-05 (inactive) | 0.00519 (inactive) | 45.1% (inactive) | 35.8% (inactive)
16 | COc1cc(C(=O)Nc2ccc(-n3cnnn3)c(C)c2)cc(OC)c1OC | 302 | 5.8% (inactive) | 11.6% (inactive) | 90 | -94.5% (inactive) | 149 | -0.617 (inactive) | 3e-06 (inactive) | 0.00564 (inactive) | -0.467% (inactive) | 20.8% (inactive)
17 | CCOc1ccc(N(CC)C(=O)COc2cc(=O)n(C)c3ccccc23)cc1 | 622 | 16.5% (inactive) | -19.7% (inactive) | 101 | -47.3% (inactive) | 118 | -0.516 (inactive) | 7.5e-06 (inactive) | 0.0065 (inactive) | 12.4% (inactive) | 29.8% (inactive)
18 | CCN(CC)CCNC(=O)c1ccc(CS(=O)(=O)c2ccc(Br)cc2)o1 | 655 | 11.2% (inactive) | -11.8% (inactive) | 103 | 21.7% (inactive) | 117 | -0.611 (inactive) | -3.9e-05 (inactive) | 0.00568 (inactive) | 7.79% (inactive) | 25.7% (inactive)
19 | Cc1sc2ncn3ncnc3c2c1C | 546 | -10% (inactive) | -1.7% (inactive) | 41.8 | 25.3% (inactive) | 102 | -0.617 (inactive) | -3.8e-05 (inactive) | 0.00315 (inactive) | -16.9% (inactive) | -56.2% (inactive)
